Giardia FBPA inh = blocks Giardia fructose-bisphosphate aldolase activity; purified Giardia FBPA; A8B2U2; 0.71% of 290,000 active; Potency, µM (highest dose often 59.6 µM), for inactives: top-dose activity, negative = inhibition, usual class: inhibitors; note: potency is the fitted concentration of half-maximal effect; % is set by controls: 0 for no effect and ±100 for the full control effect; nearly all actives have a fitted effect of over 55% in size
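Giardia FBPA (40 nM reagent) was preincubated 10 min at RT with compound (up to 57.5 uM final), then substrate plus GAPDH/TPI/NAD/arsenate coupling system with diaphorase/resazurin was added; resorufin fluorescence (525/598 nm) was read after 20 min.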
Shiga inhibitor = Shiga toxin inhibition | Vero cells, Shiga toxin protein synthesis inhibition reporter | inhibition, % at 38.7 µM | 9.2% of 290,000 active; in the data active = inhibition mostly above about 28%, no sharp cut-off; inactive = mostly below about 43%; note: 0% is about no effect
LmPK inhibitor = blocks Leishmania mexicana pyruvate kinase activity; purified LmPK, Kinase-Glo ATP luminescence, 1 h; Potency, µM (top dose mostly 57.5 µM), inactives show top-dose activity change, negative = inhibition, actives largely listed as inhibitors; 0.37% of 290,000 active; note: potency is the fitted concentration of half-maximal effect; % is set by controls: 0 for no effect and ±100 for the full control effect
Target sequence (Q27686 whole entry, looked up): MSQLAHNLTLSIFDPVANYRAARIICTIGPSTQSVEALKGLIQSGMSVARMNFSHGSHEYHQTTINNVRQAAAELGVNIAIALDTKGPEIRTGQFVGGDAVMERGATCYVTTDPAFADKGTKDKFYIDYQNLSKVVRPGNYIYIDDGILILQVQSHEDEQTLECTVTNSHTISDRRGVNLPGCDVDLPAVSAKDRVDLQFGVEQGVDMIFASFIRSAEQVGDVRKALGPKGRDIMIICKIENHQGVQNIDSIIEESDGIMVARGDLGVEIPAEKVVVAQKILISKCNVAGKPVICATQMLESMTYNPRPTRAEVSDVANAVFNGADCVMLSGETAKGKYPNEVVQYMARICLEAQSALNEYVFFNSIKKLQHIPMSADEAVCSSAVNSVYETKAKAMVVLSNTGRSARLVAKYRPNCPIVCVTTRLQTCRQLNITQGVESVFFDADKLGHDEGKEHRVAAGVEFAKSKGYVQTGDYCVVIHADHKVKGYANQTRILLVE
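qHTS format; LmPK 0.1 nM; substrates PEP 0.5 mM and ADP 0.1 mM. One-hour room-temperature incubation, then coupled luciferase luminescence; 0.5 nM enzyme wells mark activation.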
Sm TGR block = inhibitors of Schistosoma mansoni thioredoxin glutathione reductase | Q962Y6 | purified TGR, DTNB reduction, TNB absorbance 405 nm | Potency, µM (series often up to 114 µM), without a hit: at the top dose activity change, negative = inhibition, usual class: inhibitors | 3% of 360,000 active | AID 485364; note: potency is the fitted concentration of half-maximal effect; % is set by controls: 0 for no effect and ±100 for the full control effect; nearly all actives have a fitted effect of over 60% in size
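First, TGR (20 nM dispensed) and NADPH were mixed with compound. Second, a 15 min room-temperature incubation followed. Third, further NADPH and then DTNB were added to start the reaction. Finally, TNB absorbance was monitored kinetically.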
CHX counter = counter-screen hit for Shiga toxin inhibitors, cycloheximide; AID 2314; cell reporter, cycloheximide protein synthesis inhibition counterscreen; 12% of 300,000 active; max response, %; in the data active = max response mostly above about 13%, no sharp cut-off; inactive = mostly below about 14%; note: read at 38.3 µM for the half of the compounds with a filed dose; 0% is about no effect
Tb PYK inh = T. brucei pyruvate kinase inhibition | AID 624173 | 0.12% of 410,000 active | Q57TT1 | TbPYK enzyme, Kinase-Glo Plus ATP luminescence, 45 min | Potency, µM (titrated, usually from 76.8 µM), without a hit: at the top dose activity, negative = inhibition, hits mostly inhibitors; note: potency is the fitted concentration of half-maximal effect; % is set by controls: 0 for no effect and ±100 for the full control effect; nearly all actives have a fitted effect of over 50% in size
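Luminescence from Kinase-Glo Plus, added after a 45-minute room-temperature reaction, served as the end-point read-out. The enzyme and substrate were preincubated with compound before ADP (130 uM final) initiated turnover. Concentration-effect curves came from normalized qHTS data.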
* marks the source's active call; other numbers are inactive results; [ ] = remark or other dose. This excerpt belongs to a sample that is enriched for hits. Unless noted, calls come from the whole dose curve; as a rule, active = well fitted curve in the direction sought with a large enough effect; inconclusive = small, poorly fitted or top-dose-only effect, or another doubt; inactive = no such curve, though single readings can be large; an effect the other way counts as inactive or inconclusive.

What do the screens show for `O=C(c1cc(COc2ccc(F)c(F)c2)on1)N1CCN(C/C=C/c2ccccc2)CC1`?
Giardia FBPA inh: -8%; Shiga inhibitor: 45*; LmPK inhibitor: -4%; Sm TGR block: -16%; CHX counter: 37*; Tb PYK inh: 5%

What do the screens show for `COc1cc(Cl)cc(/C=C/c2ccc3ccccc3n2)c1OC(C)=O`?
Giardia FBPA inh: -5%; Shiga inhibitor: 97*; LmPK inhibitor: -2%; Sm TGR block: -13%; CHX counter: 84*; Tb PYK inh: -7%

How did CCOc1ccc(CNS(=O)(=O)c2ccc3c(c2)CCCN3C(C)=O)cc1OC do in these assays?
Sm TGR block: 1%; Tb PYK inh: -8%

How did O=C(O)c1cc(NC(=O)C2CCCO2)cc(C(=O)O)c1 (centres undefined) do in these assays?
Giardia FBPA inh: 0%; Shiga inhibitor: -1; LmPK inhibitor: -1%; Sm TGR block: -21%; CHX counter: -3; Tb PYK inh: 0%

Results for COc1ccc2nc(/N=C\N(C)C)sc2c1 ?
Giardia FBPA inh: inconclusive; Shiga inhibitor: 20; LmPK inhibitor: -12%; Sm TGR block: -28%; CHX counter: 16; Tb PYK inh: -11%

Results for O=C1OCCN/C1=C\C(=O)c1ccccc1 ?
Giardia FBPA inh: -5%; Shiga inhibitor: -3; LmPK inhibitor: 3%; Sm TGR block: -27%; CHX counter: -1; Tb PYK inh: 3%

Results for CC(=O)Nc1ccc(CN2CCc3c([nH]c4ccccc34)C2C(C)(C)C)cc1 (centres undefined) ?
Giardia FBPA inh: -4%; Shiga inhibitor: -5; LmPK inhibitor: -9%; Sm TGR block: 50µM*; CHX counter: 1; Tb PYK inh: 3%

How did O=C(NCc1cccc(F)c1)c1noc2c1CCCC2 do in these assays?
Giardia FBPA inh: 7%; Shiga inhibitor: 54*; LmPK inhibitor: -3%; Sm TGR block: -1%; CHX counter: 39*; Tb PYK inh: 0%

Results for O=C(C1=C[C@H](c2csc3ccccc23)C[C@H](OCc2ccc(CO)cc2)O1)N1CCN(Cc2ccc3c(c2)OCO3)CC1 ?
Giardia FBPA inh: -5%; Shiga inhibitor: -22; LmPK inhibitor: 1%; Sm TGR block: -16%; CHX counter: -3; Tb PYK inh: -2%

How did COc1cccc(NS(=O)(=O)c2ccc3[nH]cc(C(=O)NC(C)c4ccccc4)c(=O)c3c2)c1 (centres undefined) do in these assays?
Shiga inhibitor: 5; Sm TGR block: 6%; CHX counter: 51; Tb PYK inh: 5%

Results for Cc1nn(-c2ccccc2)c(Cl)c1C(=O)NC1CCCCC1 ?
Giardia FBPA inh: 1%; Shiga inhibitor: 8; LmPK inhibitor: 3%; Sm TGR block: -2%; CHX counter: 15*; Tb PYK inh: -8%

How did CC1(C)CC(N(CCc2ccccc2)Cc2ccccc2)CCO1 (centres undefined) do in these assays?
Giardia FBPA inh: inconclusive; Shiga inhibitor: -12; LmPK inhibitor: 1%; Sm TGR block: 12%; CHX counter: 5; Tb PYK inh: -2%

What do the screens show for `Cc1noc(C)c1-c1ccc2ncnc(N(C)Cc3ccco3)c2c1`?
Giardia FBPA inh: 0%

What do the screens show for `N#Cc1ccc(-c2ccc(OCC3CNC(=O)O3)cc2)cc1` (centres undefined)?
Giardia FBPA inh: -16%; Shiga inhibitor: 65*; LmPK inhibitor: -1%; Sm TGR block: 2%; CHX counter: 47*; Tb PYK inh: -6%

Results for CCc1c(C(C)S(=O)(=O)c2ccc(C)cc2)[nH]c(=O)n1-c1ccc(C)cc1 (centres undefined) ?
Giardia FBPA inh: -1%; Shiga inhibitor: -4; LmPK inhibitor: 4%; Sm TGR block: 2.8µM*; CHX counter: -2; Tb PYK inh: -8%

Results for CCN1C(=O)N[C@@H](CCc2ccccc2)[C@@H](C(=O)OC)[C@H]1C ?
Giardia FBPA inh: 7%[12.9 µM]; Shiga inhibitor: 8; LmPK inhibitor: -7%[11.5 µM]; Sm TGR block: 2.2µM*; CHX counter: -4; Tb PYK inh: 0%

How did CC1CN(C(=S)NC(=O)c2ccc(Cl)cc2)CC(C)O1 (centres undefined) do in these assays?
Shiga inhibitor: -4; LmPK inhibitor: 0%; Sm TGR block: -1%; CHX counter: -2; Tb PYK inh: -27%

How did C#CCOCCOCCOCCNc1nc(N2CCN(C(=O)[C@H](CCC(=O)O)n3cc(C(N)CC(C)C)nn3)CC2)nc(N2CCN(C(=O)[C@H](Cc3ccc(O)cc3)n3cc(C(N)[C@H](C)CC)nn3)CC2)n1 (some centres undefined) do in these assays?
Giardia FBPA inh: -9%; Shiga inhibitor: -13; LmPK inhibitor: 0%; Sm TGR block: 40µM*; CHX counter: -2

What do the screens show for `Cc1cccc(NC(=O)N2CCC3(CC2)Oc2ccccc2C(=O)N3Cc2ccccc2F)c1C`?
Sm TGR block: -2%; Tb PYK inh: -2%

How did CC(/C=C/c1ccccc1)=N\NC(=S)NC(C)C do in these assays?
Giardia FBPA inh: 0%; Shiga inhibitor: 99*; LmPK inhibitor: 4%; Sm TGR block: 2%; CHX counter: 82*; Tb PYK inh: -6%

Results for [O-][n+]1ccccc1/C=C/c1ccccc1 ?
Tb PYK inh: -4%

How did C/C(=N\Nc1ccc(F)cc1F)c1ccccc1O do in these assays?
Giardia FBPA inh: -5%; Shiga inhibitor: 79*; LmPK inhibitor: -5%; Sm TGR block: -13%; CHX counter: 28*; Tb PYK inh: -3%

Results for CC(NC(=O)c1cc(COc2cccc(C(F)(F)F)c2)on1)c1nccs1 (centres undefined) ?
Shiga inhibitor: 57*; LmPK inhibitor: -13%; Sm TGR block: -13%; CHX counter: 43*; Tb PYK inh: 4%

What do the screens show for `CCOC(=O)N1CCN(C(=O)CSCc2ccc(C)cc2)CC1`?
Giardia FBPA inh: -2%; Shiga inhibitor: -2; LmPK inhibitor: -2%; Sm TGR block: 0%; CHX counter: -2; Tb PYK inh: 2%

How did COc1ccc(NCc2ccc3c(c2)OCO3)cc1Cl do in these assays?
Giardia FBPA inh: -4%; Shiga inhibitor: 43*; LmPK inhibitor: 4%; Sm TGR block: -11%; CHX counter: 22*; Tb PYK inh: -4%

What do the screens show for `N=Cc1c(O)n(-c2ccc(C34CC5CC(CC(C5)C3)C4)cc2)c(=O)[nH]c1=O`?
Giardia FBPA inh: -9%; Shiga inhibitor: 27*; LmPK inhibitor: 6%; Sm TGR block: 4%; CHX counter: 48*; Tb PYK inh: -3%

Results for Cc1ccc(C(=O)NN=CC(=O)c2ccccc2)c(C)c1 ?
Tb PYK inh: -13%

What do the screens show for `O=C(c1noc2c1CCCCC2)N1CCN(c2cccc(Cl)c2)CC1`?
Sm TGR block: 2%; Tb PYK inh: -4%

What do the screens show for `Cc1ccc(S(=O)(=O)N(C)C)cc1NC(=O)C(C)OC(=O)/C=C/c1cccs1` (centres undefined)?
Giardia FBPA inh: 0%; Shiga inhibitor: 9; LmPK inhibitor: 0%; Sm TGR block: 6%; CHX counter: 6; Tb PYK inh: -1%

Results for CCOc1ccc(-n2c(/C=C/c3cccc(F)c3)nc3cc(OC)c(OC)cc3c2=O)cc1 ?
Sm TGR block: 5%; Tb PYK inh: 0%
